Assay results from PubChem BioAssay (NCI).
“And” between values parts separate entries of the source, which are not always exact repeats. Equal values may be shown once. This is part of a sample that, as a whole, favours compounds with a hit. Of some 79,000 tested, about 15% had one in any assay. Cut-off read from the data, not from the text of the source: active = growth inhibition above about 70%; inactive = the rest.

How the values were obtained:
[1] = NCI Yeast Anticancer Drug Screen. Data for the rad50 strain (AID 155);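 note: 0% = growth of vehicle-only cultures of the same strain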; details: S. cerevisiae rad50 strain growth inhibition; at 50.0 µM; hits give high values
Method in brief: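 Vehicle-treated cultures provide the reference for the growth inhibition reported for compound-exposed, repair-deficient yeast.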

[2] = NCI Yeast Anticancer Drug Screen. Data for the mec2-1 strain (AID 157); details: S. cerevisiae mec2-1 strain, at 50.0 µM, hits give high values
Method in brief: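 Yeast mec2-1 mutant treated with compound. Readout: growth inhibition vs vehicle controls.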

[3] = NCI Yeast Anticancer Drug Screen. Data for the sgs1 mgt1 strain (AID 161);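 note: 0% = growth of cultures given vehicle only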; details: S. cerevisiae sgs1 mgt1 strain, at 50.0 µM, hits give high values
Method in brief: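 Mutant yeast exposed to compound; growth scored against vehicle-only wells.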

[4] = NCI Yeast Anticancer Drug Screen. Data for the cln2 rad14 strain (AID 165);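 note: 0% = growth equal to vehicle treated cultures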; details: S. cerevisiae cln2 rad14 strain, at 50.0 µM, hits give high values
Method in brief: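 cln2 rad14 yeast strain; compound exposure; growth inhibition read vs vehicle controls.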

[5] = NCI Yeast Anticancer Drug Screen. Data for the bub3 strain (AID 167); details: S. cerevisiae bub3 mutant strain, at 50.0 µM, hits give high values
Method in brief: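 Mutant yeast screening strain plus compound; vehicle-treated cultures serve as the 0% inhibition reference.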

[6] = NCI Yeast Anticancer Drug Screen. Data for the mlh1 rad18 strain (AID 175); details: S. cerevisiae mlh1 rad18 strain growth inhibition; at 50.0 µM; hits give high values
Method in brief: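 Yeast w/ defined DNA-repair lesions; compound exposure; growth vs vehicle controls → % inhibition.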

Measured: growth inhibition

COc1cccc(C)c1C1CC2CCCN2O1 (configuration not stated)
inactive: [1] 16.6% | [2] 5.5% | [3] 5.95% | [4] 9.4% | [5] 14.7% | [6] 5.3%

COC1C=CC23c4cc5c(cc4COC2(O)CN(C)C3C1)OCO5 (configuration not stated)
inactive: [1] -18.2% | [2] -26.2% | [3] -56.5% | [4] -4.5% | [5] -18.9% | [6] -28.6%

C[CH2][Sn]([CH2]C)([CH2]C(=O)OC)[CH2]C(=O)OC
inactive: [1] 3.15% | [2] 14.7% | [3] 15.5% | [4] 11.7% | [5] 14.4% | [6] -9.9%

O=[As](O)(c1cccc(Cl)c1)C1CCCCC1O (configuration not stated)
inactive: [1] 1.05% | [2] -0.35% | [3] 5.3% | [4] -1.95% | [5] 25.2% | [6] 34.4%

O=C1OP2(c3ccccc3)(OC(=O)c3ccccc32)c2ccccc21
inactive: [1] 18.6% | [2] 16.2% | [3] 20.4% | [4] -20.3% | [5] -18.5% | [6] 14.3%

C(=C/[PH+](c1ccccc1)c1ccccc1)/[PH+](c1ccccc1)c1ccccc1.C(=C/[PH+](c1ccccc1)c1ccccc1)/[PH+](c1ccccc1)c1ccccc1.C(=C/[PH+](c1ccccc1)c1ccccc1)/[PH+](c1ccccc1)c1ccccc1.[Pt]
inactive: [1] 8.65% | [2] 17.6% | [3] 36% | [4] 36.9% | [5] 13.8% | [6] 36.5%

O=C1CN=CN1
inactive: [1] -8.85% | [2] 8.85% | [3] -0.45% | [4] -12.6% | [5] -7.5% | [6] -5.3%

COc1ccccc1N
inactive: [1] -2.9% | [2] 1.25% | [3] 4.3% | [4] -8.05% | [5] -9.45% | [6] -17.4%

CCCCN(CCCC)CCc1ccccc1
inactive: [1] 19.6% | [2] 1.8% | [3] 8.45% | [4] 17.8% | [5] 30.4% | [6] 17%

CCOc1ccc(Nc2nc(=O)[nH]c3ccccc23)cc1CN(CCCl)CCCl
inactive: [1] 18.7% | [2] 0.95% | [3] 10.5% | [4] -19.4% | [5] 1.3% | [6] 22.4%

CCNC(Cc1ccccc1)C1CCCO1 (configuration not stated)
inactive: [1] 3.15% | [2] -0.35% | [3] -15.6% | [4] 2% | [5] -18.4% | [6] -27.9%

N#CN1CC(C(=O)N2CCCCC2)C=C2c3cccc4[nH]cc(c34)CC21 (configuration not stated)
inactive: [1] 9.5% | [2] -10.8% | [3] 34.5% | [4] 0.05% | [5] 8.95% | [6] 10.9%

CCC12C=CCN3CCC4(c5ccc(OC)cc5N(C)C4C(O)(C(=O)OC)C1OC(C)=O)C32 (configuration not stated) (tested in a mixture with another compound)
inactive: [1] 5.3% and 8.35% | [2] 5.4% and 17.2% | [3] -5.85% and 11.3% | [4] -10.7% and 2.25% | [5] -3.15% and 0.7% | [6] 25.4% and 22.1%

CCCN(CCC)CC(O)c1ccc2c3c(cccc13)CC2 (configuration not stated)
inactive: [1] 21.9% | [2] -5.9% | [3] 19.2% | [4] -10.1% | [5] -4.6% | [6] 16.4%

CC(C)(C)C1COP(=S)(C(C)(C)C)OC1 (configuration not stated)
inactive: [1] -8.3% | [2] -5.6% | [3] -0.55% | [4] -20.5% | [5] -0.5% | [6] -5.15%

CC[C@@H]1C[C@H]2CC3c4[nH]c5ccccc5c4CCN(C2)C31
inactive: [1] 45.9% | [2] 30.2% | [3] 61.3% | [4] 37% | [5] 47.2% | [6] 65.8%

O=C(O)[C@@H]1C2CCC(C[C@@H]1O)N2C(=O)c1ccccc1 (some centres not stated)
inactive: [1] -12.8% | [2] -3.55% | [3] 2.85% | [4] -33.5% | [5] -15.4% | [6] -1.2%

Cc1cccc(N)c1N
inactive: [1] 24.1% | [2] -15.1% | [3] 11.1% | [4] 0.4% | [5] -0.45% | [6] 13.7%

N#Cc1ccc(N)cc1
inactive: [1] -2.9% | [2] -7.9% | [3] -37.5% | [4] -10.8% | [5] -18.4% | [6] -16.8%

CC(=O)C(C(C)=O)C(C)=O.CC(=O)C(C(C)=O)C(C)=O.CC(=O)C(C(C)=O)C(C)=O.[Cr]
inactive: [1] 25.2% | [2] 2.8% | [3] 11.2% | [4] 7.25% | [5] -3.6% | [6] 5.25%

NNC(=O)c1ccc(O)cc1
inactive: [1] 1.15% | [2] -2.65% | [3] -13.3% | [4] -17.4% | [5] -0.05% | [6] 18.2%

NCCCP(c1ccccc1)c1ccccc1
inactive: [1] 0.3% | [2] 0.4% | [3] -5.65% | [4] 8.7% | [5] -1.7% | [6] 10.6%

O=C(CC(=O)C(F)(F)F)c1cccs1.O=C(CC(=O)C(F)(F)F)c1cccs1.O=C(CC(=O)C(F)(F)F)c1cccs1.[Eu]
inactive: [1] 27.7% | [2] 37.6% | [3] 39.5% | [4] 9.4% | [5] 39% | [6] 23.1%

CC[C@H]1CN2CCc3c([nH]c4ccccc34)[C@@H]2C[C@@H]1/C(=C/OC)C(=O)OC (tested in a mixture with another compound)
inactive: [1] -23.2% | [2] -25.6% | [3] -24.6% | [4] 3.6% | [5] -32.9% | [6] -13.9%

Clc1cccc2c(N3CC3)cnnc12
inactive: [1] 17.6% | [2] -1.3% | [3] -13.3% | [4] 1.4% | [5] -16.6% | [6] -2.55%

CCOC(=O)C(C(=O)OCC)c1ccccc1
inactive: [1] 7.05% and 25.4% | [2] -11% and 12.9% | [3] 11.7% and 11.1% | [4] 2.4% and 3.75% | [5] 40.4% and 23.1% | [6] -0.15% and 9.55%

Cc1nc(N)nc(N)c1CCCOc1ccc(NC(=O)c2cccc(S(=O)(=O)F)c2)cc1
inactive: [1] 33.2% | [2] 25.9% | [3] 15.4% | [4] 19.2% | [5] -4.45% | [6] 30.4%

CC1(C)CC(=O)CC(C)(C)C1
inactive: [1] -25.6% | [2] -12.2% | [3] -1.65% | [4] 4.35% | [5] -13.2% | [6] -11.2%

CNCC(=O)c1ccc(O)c(O)c1
inactive: [1] 2.4% | [2] -10.1% | [3] -30.6% | [4] -9.35% | [5] -38.9% | [6] -6.75%

Nc1nc(N)n2c(N)nnc2n1
inactive: [1] -3.4% | [2] -19.4% | [3] -0.25% | [4] 1.5% | [5] 4.65% | [6] 13.7%

CCC[CH2][Sn]1([CH2]CCC)[O]C(=O)CN=C(C)c2ccccc2[O]1
inactive: [1] 0.1% | [2] 9.85% | [3] 4% | [4] 45.5% | [5] 9.8% | [6] 3.45%

CC(C)([N+](=O)[O-])S(=O)O
inactive: [1] -9.15% | [2] -14.2% | [3] -22% | [4] -1.05% | [5] -5.4% | [6] -0.65%

C/C=C(\CC)C1(CCC)C(=O)NC(=O)NC1=O
inactive: [1] 15.1% and 5.2% | [2] 13.1% and 3% | [3] 5.25% and 22.8% | [4] 17.4% and -7% | [5] 1.35% and -0.4% | [6] 7.75% and -3.65%

CC1CC2C(CCC3(C)C2CC2(CC2)C3(C)O)C2(C)CCC(O)CC12O (configuration not stated)
inactive: [1] 12.6% | [2] 8.55% | [3] 19.9% | [4] -50% | [5] -7.35% | [6] 1.9%

O=C(CCC(=O)Oc1ccc(S(=O)(=O)F)cc1)Oc1ccc(S(=O)(=O)F)cc1
inactive: [1] 49.1% | [2] 15.3% | [3] 44.3% | [4] 26.1% | [5] 7.65% | [6] 9.8%

CNC(=O)Oc1ccc(C=Nc2cccc([N+](=O)[O-])c2)cc1
inactive: [1] 2.9% | [2] 37.4% | [3] 14.7% | [4] 0.65% | [5] 34.9% | [6] 32.5%

C[P+](C)(C)C
inactive: [1] 15.6% and -6.8% | [2] -17.2% and 7.3% | [3] -6.6% and 1.45% | [4] 1.4% and -5.8% | [5] 12% and -17.4% | [6] -26.9% and -6.85%
